Experiment [1] can be described thus: anti-His antibody binders, primary screen, artefact control for SMM control protein annotation, biochemical, small-molecule microarray, 635 nm fluorescence (AID 1128).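 Note: score merges feature fluorescence with signal-to-noise for each printed compound spot.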 The settings on record: anti-His Alexa647 antibody binding, higher = more signal.
The subject of experiment [2] is Human papillomavirus type 1a E7 protein (residues 1-88). The experiment is described as follows: HPV1a E7 small-molecule binders, primary screen, biochemical, small-molecule microarray, residues 1-88, 635 nm (AID 1129). The settings on record: small-molecule microarray binding, fluorescence 635 nm; higher = more signal.
For experiment [3], the target named is Focal adhesion kinase 1 (Homo sapiens) (UniProt Q05397). Description: small-molecule microarray binders of FAK, primary screen, biochemical, 635/667 nm fluorescence, BSA, DTT (AID 1130).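 Note: composite of spot emission at 667 nm and signal to noise over triplicate slides.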 The settings on record: PTK2 binding, 635 nm fluorescence, higher = more signal.
In experiment [4] the test system is Fibrinogen (Alexa647-labelled). The experiment is described as follows: fibrinogen binders on compound microarrays, profiling panel, artefact control for SMM control-protein annotation, biochemical, small-molecule microarray, 635/667 nm fluorescence (AID 1131).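 Note: z-score merges 667 nm fluorescence with per-spot signal-to-noise over triplicate slides.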 The settings on record: fibrinogen-A647 binding fluorescence, higher = more signal.
Experiment [5] deals with Follistatin (Homo sapiens) (UniProt P19883). The experiment is described as follows: follistatin binders on small-molecule microarrays, primary screen, biochemical, small-molecule microarray, 635/667 nm fluorescence (AID 1132). The settings on record: FST binding, 635 nm fluorescence, higher = more signal.
Experiment [6] concerns the target Fibroblast growth factor 2 (Homo sapiens) (UniProt P09038). The experiment is described as follows: FGF2 binders on small-molecule microarrays, primary screen, biochemical, small-molecule microarray, 635/667 nm fluorescence (AID 1133). The settings on record: small-molecule microarray binding, FGF2, fluorescence 635/667; higher = more signal.
A short description of experiment [7]: mitochondrial membrane potential change in A549 cells, profiling panel, cell-based, JC-1 fluorescence, basal, 24 h, 100 nL (AID 1138).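 Note: A549 lung adenocarcinoma cells under basal conditions with no added stimulus; test concentration not given here.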 The settings on record: higher = more signal.
Another experiment concerns Lefty1. The experiment is described as follows: Lefty1 binders on small-molecule microarrays, primary screen, biochemical, small-molecule microarray, 635/667 nm fluorescence (AID 1139). The settings on record: small-molecule microarray binding, fluorescence 635/667; higher = more signal.
In experiment [8] the test system is wheat germ agglutinin (Triticum aestivum), Alexa647-labelled. Description: wheat germ agglutinin binders on compound microarrays, profiling panel, artefact control for SMM control-protein annotation, biochemical, small-molecule microarray, 635/667 nm fluorescence (AID 1140).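 Note: score merges 667 nm feature emission with signal to noise over triplicate slides.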 The settings on record: WGA-A647 binding, 635 nm fluorescence, higher = more signal.
Experiment [9] addresses Luciferin 4-monooxygenase (Photinus pyralis) (UniProt P08659). Description: firefly luciferase enzyme inhibitors, primary screen, biochemical, luminescence, purified enzyme, 2006 set (AID 1141).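 Note: cell-free assay with purified firefly luciferase at 100 ng per well in PBS; test concentration not given here.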 The settings on record: SteadyGlo luminescence, 30 min, higher = more signal, called active from +8 up or from −8 down.
For experiment [10], the system named is Wnt5a (protein binding on small-molecule microarray). Description: Wnt5a binders on small-molecule microarray, primary screen, biophysical, 635/667 nm fluorescence (AID 1142).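 Note: fluorescence read at 667 nm with signal to noise per printed feature.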 The settings on record: 635 nm fluorescence, higher = more signal.
The nature of experiment [11]: cell viability in Huh7 cells, primary screen, cytotoxicity control for HCV replication inhibitor project, CellTiter-Glo luminescence, basal, 48 h (AID 1143).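 Note: Huh7 hepatoma cells carrying a hepatitis C replication reporter with no stimulus; test concentration not given here.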 The settings on record: Huh7 HCV replicon, higher = more signal, called active from +8 up or from −8 down.
A short description of experiment [12]: P. aeruginosa biofilm formation inhibitors, primary screen, PAO1 strain, BacTiter-Glo luminescence, LB-PBS (AID 1144). The settings on record: 12 h, higher = more signal.
Experiment [13] in a line: CREB reporter modulators without forskolin, primary screen, cell-based, PC12, CRE-LacZ reporter, unstimulated (AID 1145). The settings on record: no forskolin, luminescence, 4.5 h, higher = more signal, called active from +8 up or from −8 down.
The nature of experiment [14]: CREB reporter modulators under forskolin, primary screen, cell-based, PC12, CRE-LacZ reporter, forskolin-stimulated (AID 1146).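 Note: PC12 cells with 6xCRE LacZ reporter stimulated by forskolin 10 µM; beta-galactosidase reporter signal reflecting CREB driven transcription.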 The settings on record: luminescence, 4.5 h, higher = more signal, called active from +8 up or from −8 down.
Experiment [15] concerns the target Streptavidin (Streptomyces avidinii) (UniProt P22629). Description: streptavidin binders on small-molecule microarray, primary screen, artefact control for SMM compound annotation, biophysical, 635/667 nm fluorescence (AID 1147).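 Note: signal reflects streptavidin binding to arrayed compounds as a control protein.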 The settings on record: streptavidin binding, higher = more signal.
A short description of experiment [16]: small-molecule binders of probe aInhba, primary screen, biochemical, small-molecule microarray, 635/667 nm fluorescence (AID 1148).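 Note: score merges 667nm spot fluorescence with signal-to-noise for antibody binding to printed compounds.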 The settings on record: higher = more signal.
The target of experiment [17] is Torsin-1A (Homo sapiens) (UniProt O14656). Description: torsin A binders from cell lysate, primary screen, small-molecule microarray, wild-type, 635/667 nm (AID 1149). The settings on record: COS7 hTOR1A-WT lysate, 635 nm fluorescence, higher = more signal.
Experiment [18] has the same target. The experiment is described as follows: small-molecule binders of mutant TOR1A in lysate, primary screen, cell lysate, small-molecule microarray, COS7 lysate, 635/667 nm fluorescence (AID 1150).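 Note: score pools 667 nm emission and signal to noise measuring lysate protein binding.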 The settings on record: COS7 hTOR1A mutant lysate, 635 nm fluorescence, higher = more signal.
For experiment [19], the system named is Sonic hedgehog protein (Shh). Description: small-molecule binders of Shh protein, primary screen, biochemical, small-molecule microarray, 635/667 nm fluorescence (AID 1151).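 Note: Shh protein binding to compounds spotted on small-molecule microarray slides; score combines spot fluorescence intensity with signal-to-noise across triplicate slides.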 The settings on record: small-molecule microarray binding, 635 nm fluorescence; higher = more signal.

Activity calls are given as the source filed them. Unless noted, the rule behind the calls is not given here.

Follistatin (Homo sapiens), sequence (P19883 whole entry, looked up): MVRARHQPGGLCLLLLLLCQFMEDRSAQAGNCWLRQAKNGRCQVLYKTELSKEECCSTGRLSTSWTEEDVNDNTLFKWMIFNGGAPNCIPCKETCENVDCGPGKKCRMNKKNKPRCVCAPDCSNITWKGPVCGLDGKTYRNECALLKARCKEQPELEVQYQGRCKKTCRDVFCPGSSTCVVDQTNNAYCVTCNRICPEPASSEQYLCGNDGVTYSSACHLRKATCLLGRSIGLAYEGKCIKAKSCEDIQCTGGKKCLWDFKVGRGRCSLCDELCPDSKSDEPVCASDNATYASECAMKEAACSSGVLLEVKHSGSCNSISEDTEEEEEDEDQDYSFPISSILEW
Torsin-1A (Homo sapiens), sequence (O14656 whole entry, looked up): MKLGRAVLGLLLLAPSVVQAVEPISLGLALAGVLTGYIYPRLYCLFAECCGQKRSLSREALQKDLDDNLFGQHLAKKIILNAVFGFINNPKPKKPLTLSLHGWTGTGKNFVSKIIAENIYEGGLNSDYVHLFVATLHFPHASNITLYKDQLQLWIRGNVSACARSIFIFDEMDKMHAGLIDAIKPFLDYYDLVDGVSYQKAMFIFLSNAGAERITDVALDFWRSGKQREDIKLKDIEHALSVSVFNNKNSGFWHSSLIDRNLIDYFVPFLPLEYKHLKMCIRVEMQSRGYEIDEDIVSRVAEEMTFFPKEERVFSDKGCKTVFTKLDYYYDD
Fibroblast growth factor 2 (Homo sapiens), sequence (P09038 whole entry, looked up): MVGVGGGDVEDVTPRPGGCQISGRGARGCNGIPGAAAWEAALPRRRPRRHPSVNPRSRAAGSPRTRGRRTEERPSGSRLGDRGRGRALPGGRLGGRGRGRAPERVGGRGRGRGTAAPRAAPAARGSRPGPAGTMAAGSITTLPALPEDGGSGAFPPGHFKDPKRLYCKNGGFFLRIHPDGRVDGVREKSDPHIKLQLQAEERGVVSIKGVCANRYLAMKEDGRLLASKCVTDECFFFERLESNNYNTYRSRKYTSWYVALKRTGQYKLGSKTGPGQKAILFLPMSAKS
Luciferin 4-monooxygenase (Photinus pyralis), sequence (P08659 whole entry, looked up): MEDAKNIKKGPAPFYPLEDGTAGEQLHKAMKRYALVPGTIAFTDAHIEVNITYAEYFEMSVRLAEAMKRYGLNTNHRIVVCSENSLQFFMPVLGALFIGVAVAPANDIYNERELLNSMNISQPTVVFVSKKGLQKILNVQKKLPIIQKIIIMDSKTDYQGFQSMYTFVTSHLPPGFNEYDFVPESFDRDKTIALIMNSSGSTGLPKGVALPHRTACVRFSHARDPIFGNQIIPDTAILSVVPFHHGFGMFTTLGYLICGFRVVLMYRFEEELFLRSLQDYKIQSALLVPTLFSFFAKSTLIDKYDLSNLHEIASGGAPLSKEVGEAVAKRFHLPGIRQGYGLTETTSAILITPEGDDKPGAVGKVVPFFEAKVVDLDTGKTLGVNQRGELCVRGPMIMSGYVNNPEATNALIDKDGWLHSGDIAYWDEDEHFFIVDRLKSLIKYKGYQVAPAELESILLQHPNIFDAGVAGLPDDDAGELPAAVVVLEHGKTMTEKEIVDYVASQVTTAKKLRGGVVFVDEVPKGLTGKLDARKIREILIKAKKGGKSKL
Focal adhesion kinase 1 (Homo sapiens), sequence (Q05397 whole entry, looked up): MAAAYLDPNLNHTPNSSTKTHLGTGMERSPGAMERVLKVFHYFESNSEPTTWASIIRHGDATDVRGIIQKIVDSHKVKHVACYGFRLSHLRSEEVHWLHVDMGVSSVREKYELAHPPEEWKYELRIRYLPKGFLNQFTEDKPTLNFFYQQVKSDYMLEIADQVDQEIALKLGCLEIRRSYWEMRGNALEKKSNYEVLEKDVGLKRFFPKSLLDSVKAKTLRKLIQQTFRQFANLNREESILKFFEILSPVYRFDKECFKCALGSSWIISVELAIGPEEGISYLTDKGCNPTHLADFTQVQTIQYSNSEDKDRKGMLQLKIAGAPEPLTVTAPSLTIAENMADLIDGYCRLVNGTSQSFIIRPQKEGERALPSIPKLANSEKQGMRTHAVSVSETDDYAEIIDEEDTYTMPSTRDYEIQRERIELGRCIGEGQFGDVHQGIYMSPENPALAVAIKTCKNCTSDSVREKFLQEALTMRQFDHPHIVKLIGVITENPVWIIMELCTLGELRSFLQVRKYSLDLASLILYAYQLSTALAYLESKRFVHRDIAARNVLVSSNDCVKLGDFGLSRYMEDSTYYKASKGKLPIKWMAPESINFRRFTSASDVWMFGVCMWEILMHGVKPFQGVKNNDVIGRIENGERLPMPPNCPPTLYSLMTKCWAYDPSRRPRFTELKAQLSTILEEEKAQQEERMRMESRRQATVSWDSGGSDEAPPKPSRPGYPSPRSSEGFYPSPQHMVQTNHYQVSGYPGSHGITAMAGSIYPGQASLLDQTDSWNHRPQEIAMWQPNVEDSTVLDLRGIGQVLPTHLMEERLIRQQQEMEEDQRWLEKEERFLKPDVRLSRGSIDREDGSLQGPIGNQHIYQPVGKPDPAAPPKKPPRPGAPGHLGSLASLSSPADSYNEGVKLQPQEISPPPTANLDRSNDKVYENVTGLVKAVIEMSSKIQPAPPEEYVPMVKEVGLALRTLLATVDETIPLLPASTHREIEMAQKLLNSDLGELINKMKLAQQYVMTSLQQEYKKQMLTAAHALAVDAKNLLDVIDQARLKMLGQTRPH
Streptavidin (Streptomyces avidinii), sequence (P22629 whole entry, looked up): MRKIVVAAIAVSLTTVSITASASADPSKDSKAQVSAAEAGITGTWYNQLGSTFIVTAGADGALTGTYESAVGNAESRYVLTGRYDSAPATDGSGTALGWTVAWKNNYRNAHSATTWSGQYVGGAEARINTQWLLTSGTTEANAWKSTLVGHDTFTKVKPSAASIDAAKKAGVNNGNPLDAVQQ

For `CCCCN1CC=CC23O[C@@H]4C=CCOC(=O)[C@@H]4[C@H]2C(=O)N(CCCCCCO)[C@@H]3C1=O` (stereo not given in full), the composite z-score in [1] was -0.818; in experiment [2] it was -0.544; in experiment [3], 0.717; in [4], -2.1; in [5], -1.55; in experiment [6], -0.802. Moreover, the composite z-score was -1.25 with Lefty1; -1.24 in [8]; -0.575 in [10]; -1.35 in [15]; -0.249 in experiment [16]; -0.873 with Torsin-1A (Homo sapiens) [17]. The composite z-score is -0.748 with Torsin-1A (Homo sapiens) [18] and -0.711 in experiment [19]. Further, the z-score in experiment [7] was 0.00246; in experiment [9], -0.419 (inactive); in experiment [11], 0.205 (inactive); in [12], 1.05 (inactive); in experiment [13], -0.0899 (inactive); in experiment [14], 1.12 (inactive).
In the case of `O=C1NC(=O)C2C1C=CC(C(O)c1ccc(-c3ccccc3)s1)N2Nc1ccc(Cl)cc1Cl` (stereo not given), the composite z-score in experiment [1] is 0.752; in experiment [2], 1.11; in experiment [3], 1.06; in experiment [4], 0.934; in experiment [5], 0.833; in [6] it was -0.91. The composite z-score in the experiment on Lefty1 amounted to 0.127; in experiment [8], 0.865; in [10] it was 0.289; in [15], 1.34; in experiment [16] it was 0.0569; in the experiment with Torsin-1A (Homo sapiens) [17], 0.344. The results for the composite z-score (with Torsin-1A (Homo sapiens) [18]; in experiment [19]) were 0.14 and -0.82, respectively. Besides, the z-score was -0.536 in [7]; -0.289 (inactive) in experiment [9]; -1.1 (inactive) in experiment [11]; -1.77 (inactive) in experiment [12]; -0.136 (inactive) in experiment [13]; -0.128 (inactive) in experiment [14].
For `CCCCN1CC=CC23O[C@@H]4/C=C\CCCOC(=O)C4[C@H]2C(=O)N(CCCCCO)[C@@H]3C1=O` (stereo not given in full), the composite z-score is 0.688 in experiment [1]; -1.02 in [2]; 1.31 in experiment [3]; -0.918 in [4]; -0.803 in experiment [5]; -0.573 in experiment [6]. Besides, the composite z-score was -1.12 in the experiment with Lefty1; -0.595 in experiment [8]; 0.0311 in [10]; -1.43 in experiment [15]; -0.211 in experiment [16]; -0.0808 with Torsin-1A (Homo sapiens) [17]. Besides, the figures for the composite z-score (with Torsin-1A (Homo sapiens) [18]; in [19]) were 0.777 and -0.695, respectively. The z-score was 0.897 in experiment [7]; 0.686 (inactive) in experiment [9]; -0.103 (inactive) in [11]; 0.0433 (inactive) in [12]; 0.333 (inactive) in experiment [13]; -0.391 (inactive) in [14].
Regarding `O=C1N(CCS(=O)(=O)c2ccccc2)c2ccccc2[C@@H]2OC(c3ccc(OCCCO)cc3)=N[C@]12Cc1ccccc1`, the composite z-score turned out to be 1.65 in experiment [1]; 1.19 in experiment [2]; 1.05 in [3]; 0.959 in experiment [4]; 1.43 in [5]; 1.71 in [6]. Moreover, the composite z-score with Lefty1 was 1.18; in [8], 0.668; in [10], -0.0372; in [15] it was 0.14; in experiment [16], 0.0091; with Torsin-1A (Homo sapiens) [17], 0.422. In addition, the composite z-score was determined as 0.208 with Torsin-1A (Homo sapiens) [18] and 1.95 in experiment [19]. For the same compound, the z-score is 2.29 in experiment [7]; -11.5 (active) in experiment [9]; -3.61 (inactive) in experiment [11]; -0.157 (inactive) in [12]; 1.26 (inactive) in experiment [13]; -1.77 (inactive) in [14].
On to `C=C(CCCC)C(=O)CC[C@@H](OC(C)=O)c1ccc(CO)o1`, for which the composite z-score in [1] is 0.184; in experiment [2], -0.261; in [3], -0.437; in experiment [4], 0.513; in experiment [5], 1.36; in experiment [6], 1.8. In addition, the composite z-score in the experiment on Lefty1 was 1.64; in experiment [8], 0.201; in [10] it was 0.52; in [15], -0.918; in experiment [16] it was -0.154; in the experiment with Torsin-1A (Homo sapiens) [17], -0.0372. In addition, the composite z-score came to 0.232 in the experiment with Torsin-1A (Homo sapiens) [18] and 1.95 in experiment [19]. Moreover, the z-score in experiment [7] is -0.683; in [9], -1.3 (inactive); in experiment [11], -1.56 (inactive); in experiment [12], -0.905 (inactive); in experiment [13] it was -0.35 (inactive); in experiment [14], 0.516 (inactive).

Source of the values: PubChem BioAssay.
